TcdB GH inh: TcdB glycohydrolase inhibition. hit rate 0.24% among 350,000. TcdB glycohydrolase enzymatic assay, plate reader. inhibition, % at 9.99 µM. P18177; in the data active = inhibition above about 10%
Vc quorum ag: quorum light induction in luxS cqsA deficient V. cholerae; V. cholerae BH1578 lux reporter, luminescence, 6 h; activation, % at 18.7 µM; hit rate 0.16% among 350,000; AID 588436; in the data active = activation mostly above about 9.7%, no sharp cut-off
VHR inh abs: DUSP3 (human) phosphatase inhibition; recombinant VHR phosphatase, pNPP absorbance; P51452; hit rate 0.52% among 290,000; inhibition, % at 13.3 µM; in the data active = inhibition above about 50%
Target sequence (P51452 whole entry, looked up): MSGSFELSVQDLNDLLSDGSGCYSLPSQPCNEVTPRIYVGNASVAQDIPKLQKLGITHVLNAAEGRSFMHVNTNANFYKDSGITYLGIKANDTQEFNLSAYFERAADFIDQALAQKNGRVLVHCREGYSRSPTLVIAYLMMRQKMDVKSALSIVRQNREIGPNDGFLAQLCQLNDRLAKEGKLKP
CCHF vOTU inh: blocks the CCHF virus ovarian tumor domain protease | CCHFV vOTU protease, Pep-AMC fluorescence | inhibition, % at 11.5 µM | hit rate 0.55% among 370,000 | AID 651958; in the data active = inhibition above about 30%; note: 0% = vehicle wells with enzyme and 100% = no enzyme wells
PriA SSB inh: K. pneumoniae PriA-SSBct interaction inhibition. AlphaScreen SSBct-PriA binding, biotinylated peptide. inhibition, % at 33 µM. hit rate 0.6% among 430,000; in the data active = inhibition mostly above about 37%, no sharp cut-off; inactive = mostly below about 20%;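 note: plate controls were negative control peptide for no effect and reference peptide for full effect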
3CLpro inhibitor: SARS-CoV 3CLpro protease inhibition | P0C6X7 | recombinant SARS-CoV 3CLpro, quenched FRET peptide cleavage | hit rate 0.14% among 290,000 | inhibition, % at 6 µM | AID 1706; in the data active = inhibition above about 12%
Numbers without * were called inactive; i = inactive; · = no result shown; ! = not active in a repeat. Most compounds without a hit are left out; they make up all but 1.3% or so of the library.

SMILES | TcdB GH inh | Vc quorum ag | VHR inh abs | CCHF vOTU inh | PriA SSB inh | 3CLpro inhibitor
O=S(=O)(c1cccc2ccccc12)N1CCSCC1 | · | · | · | · | -1 | ·
COc1ccc(CNC(=O)N2CCC[C@H](Cc3nc(-c4ccsc4)no3)C2)cc1OC | · | · | · | · | 4 | ·
Oc1ccc(-c2ccc(O)c3ncccc23)c2cccnc12 | · | · | · | · | 51 | ·
COC(=O)c1ccc(NC(=O)Cc2cc(=O)[nH]c(SCc3cccc(Cl)c3)n2)cc1 | · | · | · | · | -16 | ·
O=C1NC(c2ccccn2)Nc2sc3c(c21)CCC3 (stereo not drawn) | · | i | 19 | -7 | 81* | -1
O=C(C[C@H](Sc1cccc2cccnc12)c1ccc(OC(F)F)cc1)c1ccco1 | · | · | · | · | 83* | ·
Cc1ccc(Cn2c(=O)oc3ccccc32)cc1 | 1 | i | 16 | 2 | -7 | -2
COc1ccc(-n2nncc2CN2CCN(C(=O)c3ccc4[nH]ccc4c3)CC2)cc1F | · | · | · | · | 2 | ·
O=C(COCc1ccccc1)NC1CCC(Oc2cnccn2)CC1 (stereo not drawn) | · | · | · | · | 3 | ·
COCCNc1oc(/C=C/c2ccccc2)nc1C#N | 12* | 0 | 4 | -368 | -14 | 4
O=c1[nH]c2nonc2c(=O)n1-c1cccc(Cl)c1 | · | · | · | · | 6 | ·
Cc1nnc(CNC(=O)c2cc(N3CCCC3)ncn2)o1 | · | · | · | · | -7 | ·
CCN1CCN(c2cc(N3CCc4ccccc4C3)c([N+](=O)[O-])cc2F)CC1 | · | · | · | · | 83* | ·
CC(=O)N1CCc2c(sc(NC(=O)Cc3ccc(C)cc3C)c2C#N)C1 | -1 | 1 | 58* | 10 | -3 | -5
CC(C)CC(=O)N1CCN(c2ccc([N+](=O)[O-])c(NCc3ccccc3)c2)CC1 | · | i | · | 31* | 27 | 2
O=C(O)CC1S/C(=N\N=C2\CSC(=O)N2)NC1=O (stereo not drawn) | · | · | · | · | 64* | ·
CCOC(=O)CN1C(=O)C2(OCCCO2)c2cc(Br)ccc21 | 1 | 1 | 59* | -10 | -7 | 1
CC1=CC(=C2C(=O)NC(=S)NC2=O)C=C(C(F)(F)F)N1Cc1ccccc1 | 3 | 267* | 24 | -4 | -2 | 0
CCCC1Oc2ccccc2C(=O)N(CC(=O)c2ccc(F)cc2)C1=O (stereo not drawn) | · | · | · | · | 54* | ·
N=C(N)c1ccc(N=Nc2c(O)ccc3c2[nH]c2ccccc23)cc1 | 14* | -1 | · | 16 | 82* | ·
CCC(=O)Nc1ccc(S(=O)(=O)N2CCS[C@H](c3ccccc3F)CC2)c(C)c1 | · | · | · | · | 2 | ·
CCC1(C)NC(C(=O)O)Cc2c1[nH]c1ccccc21 (stereo not drawn) | 1 | i | 60* | 7 | -18 | 3
Cc1ccc(Nc2nnc(SCc3cc(=O)n4ccsc4n3)s2)c(C)c1 | · | 2 | 4 | 23 | -4 | -9
O=C(Nc1nnc(-c2ccccc2)o1)C1CC(=O)N(c2ccccc2)C1 (stereo not drawn) | · | · | · | · | 44*! | ·
O=C(COc1ccc(F)cc1)N1CCN(C(=O)[C@H]2C[C@@H]2c2ccc3c(c2)OCO3)CC1 | · | · | · | · | 9 | ·
SMILES | TcdB GH inh | Vc quorum ag | VHR inh abs | CCHF vOTU inh | PriA SSB inh | 3CLpro inhibitor
O=C(CSc1cccc(C(F)(F)F)c1)NC(=O)c1ccccc1 | -5 | 0 | 51* | 12 | -14 | -1
O=C(NCCc1ncc(-c2cccs2)[nH]1)c1ccc2c(c1)OCO2 | · | · | · | · | -10 | ·
CC1C(=O)CC(c2ccc([N+](=O)[O-])cc2)NC1c1ccc([N+](=O)[O-])cc1 (stereo not drawn) | 2 | i | 33 | -8 | 11 | -4
C/C(=N/NC(=S)NCCc1ccccc1)c1ccco1 | · | · | · | · | 62* | ·
CN1CCc2cc(C(CNC(=O)C(=O)Nc3ccc4c(c3)OCCO4)N(C)C)ccc21 (stereo not drawn) | · | · | · | · | 28 | ·
O=C(Nc1cccc(C(F)(F)F)c1)N1CCS[C@H](c2ccccc2)CC1 | · | · | · | · | 2 | ·
Cc1cnc(C(=O)Nc2nc(-c3ccccn3)cs2)cn1 | · | · | · | · | 120* | ·
CCc1noc(C)c1C(=O)Nc1ccc(S(=O)(=O)N2CCCCC2)cc1 | 0 | i | · | 5 | -5 | ·
CC(=O)c1ccc(C(=O)N(CCCn2ccnc2)c2nc3c(C)cc(C)cc3s2)cc1 | · | · | · | · | 49* | ·
COc1ccc(C=Nc2c(-c3ccc(OC)cc3)nc3n2CCS3)cc1 | · | · | · | · | 56* | ·
CN(Cc1ccco1)C(=O)C1CCCN(c2ncnc3c2nc2n3CCCCC2)C1 (stereo not drawn) | 0 | i | 27 | 5 | -3 | -1
CC(=O)Nc1ccc(C(=O)NCCNC(=O)Nc2cccs2)cc1 | · | · | · | · | -9 | ·
Oc1ccccc1NCC(O)Cn1ccc2ccccc21 (stereo not drawn) | · | 1 | 36 | 7 | 59* | -5
O=C(O)c1ccccc1N=Nc1c(O)[nH]c2ccc([N+](=O)[O-])cc12 | · | i | 44 | · | -17 | 8
O=[N+]([O-])c1cc(Cl)cc(C=NNc2nc3ccccc3s2)c1O | · | · | · | · | -2 | ·
Cc1noc(C)c1C(=O)N1CCC(S(=O)(=O)c2nncn2C)CC1 | · | · | · | · | -25 | ·
O=C(Nc1ccc(-c2ccc3nnc(-c4ccccn4)n3n2)cc1)c1cccnc1Cl | · | · | · | · | 87* | ·
O=C(CNC(=O)c1cccc(F)c1)OCC(=O)N1CCCCC1 | · | i | 51* | 1 | -16 | 5
COc1cccc(C(=O)NCCn2nc(-c3cccs3)ccc2=O)c1OC | · | · | · | · | -15 | ·
CCCN1CCCc2ccc(N)cc21 | · | · | · | · | 130* | ·
CC(=O)c1ccc(NC(=O)c2ccn(C(=O)OCC(C)C)n2)cc1 | · | i | -5 | 2 | 1 | -2
CCCCOc1ccc(C(=O)NCCOc2ccccc2)cc1 | · | · | · | · | -16 | ·

High-throughput results (PubChem BioAssay)
